PubChem BioAssay (NCATS)
Inconclusive results are not listed. Calls of active or inactive are those of the source. Unless noted, the call rests on the fitted dose curve; in most records, active means well fitted curve in the direction sought with a large enough effect; inconclusive means small, poorly fitted or top-dose-only effect, or another doubt; inactive means no such curve, though single readings can be large; an effect the other way counts as inactive or inconclusive.

How the values were obtained:
[1] = Viability counterscreen for antagonist of constitutive androstane receptor (CAR) against the NCATS DSHEA and TCM libraries (AID 1794837);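 further: compound exposure lasted 24 h before viability reading; 0% is about no effect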
Procedure, shortened: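 Fluorescence from CellTiter-Fluor reports live-cell protease activity in HepG2-CYP2B6-hCAR cells treated for 24 h with substances alongside 48 uM CITCO.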

[2] = Viability counterscreen for agonist of constitutive androstane receptor (CAR) against the NCATS DSHEA and TCM libraries (AID 1794838);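 further: cells exposed to compound for 24 h; 0% is about no effect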
Procedure, shortened: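 In agonist mode, PK11195 is added at 0.75 uM final to HepG2-CYP2B6-hCAR cells dosed with test substances. Cultures incubate 24 h at 37C before a protease-based fluorogenic viability readout.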

[3] = biological target: Nuclear receptor subfamily 1 group I member 3 (Homo sapiens) (UniProt Q14994); experiment: Primary qHTS for agonist of constitutive androstane receptor (CAR) against the NCATS DSHEA and TCM libraries (AID 1794839); further: potency means the concentration at half of the fitted maximal effect
Procedure, shortened: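 Cells stably carrying hCAR and a CYP2B6 reporter (HepG2 background) are seeded and allowed 5 h to adhere. Substances at multiple concentrations are added alongside 0.75 µM PK11195, and luciferase signal is measured after 24 h.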

[4] = HepG2 viability counterscreen (readout 2: ATP content) against the NCATS DSHEA and TCM libraries (AID 1794840);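 further: HepG2 cells exposed to substances for about 24 h; 0% is about no effect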
Procedure, shortened: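 Cytotoxicity was assessed in HepG2 cells plated at 1,000 cells/well and exposed for about 24 hours to a concentration series. Protease activity and ATP content were measured sequentially in each well.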

[5] = biological target: Cytochrome P450 3A4 (Homo sapiens) (UniProt P08684); experiment: qHTS for inhibitors of CYP3A4 against the NCATS DSHEA and TCM libraries (AID 1919971); further: potency means the concentration at half of the fitted maximal effect;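 on activity change, negative = inhibition: on the % scale 0 is the no-effect control and ±100 the full control effect; inhibition lowers luminescence from luciferin made by CYP3A4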
Procedure, shortened: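 Light output from converted D-luciferin reports remaining CYP activity. Compounds preincubate with enzyme and substrate for 15 min; NADPH regeneration (1x final) runs the reaction for 30-45 min.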

[6] = biological target: Cytochrome P450 2D6 (Homo sapiens) (UniProt P10635); experiment: qHTS for inhibitors of CYP2D6 against the NCATS DSHEA and TCM libraries (AID 1919972); further: on the % scale 0 is the no-effect control and ±100 the full control effect
Procedure, shortened: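 Steps: enzyme plus luciferin substrate dispensed; test substances pinned; 15 min RT; 1x NADPH regenerating solution added, 30–45 min RT protected from light; detection reagent, 30 min RT; luminescence measured. Minus-enzyme wells as background.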

[7] = KB-3-1 P-gp reporter qHTS against the NCATS DSHEA and TCM libraries (AID 1919975); further: 0% is about no effect
Procedure, shortened: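 72 h exposure of KB-3-1 cells (DMEM, 10% FBS) to DSHEA/TCM samples, concentration-response; cell viability measured as CellTiter-Glo luminescence after 30 min at room temperature.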

[8] = biological target: Cytochrome P450 1A2 (Homo sapiens) (UniProt P05177); experiment: qHTS for inhibitors of CYPIA2 against the NCATS DSHEA and TCM libraries (AID 1919976); further: potency means the concentration at half of the fitted maximal effect
Procedure, shortened: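 In this quantitative HTS, inhibition of recombinant human CYP1A2 was measured as loss of luciferin-derived luminescence. Turnover ran 30-45 min at RT after NADPH regeneration solution was added.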

[9] = qHTS Counterscreen for compound interference against the NCATS DSHEA and TCM libraries (AID 1919978); settings: firefly luciferase detection reagent interference, luminescence; further: % of control where 0% means no effect
Procedure, shortened: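 Read-out is luminescence after 30 min at RT with luciferin detection reagent. Before that, compounds (19.5 nM to 39.8 uM final) sat 15 min at RT with 1 uM D-luciferin or 100 mM potassium phosphate buffer. PTC124 served as intraplate control.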

[10] = Dual reporter qHTS for agonist of Pregnane X Receptor (hPXR) against the NCATS DSHEA and TCM libraries: Fluorescence readout (AID 1920058); further: 0% is about no effect
Procedure, shortened: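 Measures viability of the PXR reporter HepG2 line by protease-substrate fluorescence (405/540 nm), taken 1 h after CellTiter-Fluor addition. Substances are tested as concentration series over a ~24 h exposure, with rifampicin as agonist control.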

[11] = biological target: Nuclear receptor subfamily 1 group I member 2 (Homo sapiens) (UniProt O75469); experiment: Dual reporter qHTS for agonist of Pregnane X Receptor (hPXR) against the NCATS DSHEA and TCM libraries: Luminescence readout (AID 1920059); further: potency means the concentration at half of the fitted maximal effect
Procedure, shortened: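 Luminescent PXR reporter read (ONE-Glo) after a CellTiter-Fluor viability read, following 24 h, 37C treatment of HepG2 cells stably carrying hPXR-Luc.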

[12] = biological target: Nuclear receptor subfamily 1 group I member 2 (Homo sapiens) (UniProt O75469); experiment: Dual reporter qHTS for antagonist of Pregnane X Receptor (hPXR) against the NCATS DSHEA and TCM libraries: Luminescence Readout (AID 1920060);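 further: HepG2 cells carrying hPXR luciferase reporter stimulated with rifampicin at 2 µM; 0% is about no effect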
Procedure, shortened: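 In antagonist mode, 2 uM rifampicin was added to hPXR-Luc HepG2 cells alongside test substances, incubated 24 h at 37 C; luminescence gave reporter activity, and CellTiter-Fluor fluorescence (405/540 nm) gave viability.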

[13] = biological target: Mitogen-activated protein kinase 10 (Mus musculus) (UniProt Q61831); experiment: JNK3 AlphaScreen Assay (AID 530; active means well fitted curve in either direction with a large enough effect, not every such curve was filed as active;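 further: kinase came from lysate of stimulated human HepG2 cells; signal reports phosphorylation of biotinylated GST-cJun 1-79 at Ser73 with 10 µM ATP; on the % scale 0 is the no-effect control and ±100 the full control effect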)
Procedure, shortened: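 Room-temperature AlphaScreen kinase assay; pre-activated HepG2 lysate as JNK3 source, biotin-GST-cJun(1-79) substrate, 10 uM ATP, compound 15 min preincubation.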

[14] = biological target: Lysosomal acid glucosylceramidase (Homo sapiens) (UniProt P04062); experiment: Glucocerebrosidase-p2 (AID 348; in the data active means potency below about 10 µM; further: potency means the concentration at half of the fitted maximal effect); settings: purified GBA, blue fluorogenic substrate, 40 min
Procedure, shortened: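 Compounds titrated from 0.6 nM upwards against 0.2 nM enzyme in pH 5.9 citric acid/KH2PO4, taurocholate, tween-20; blue fluorogenic substrate 80 uM, 40 min room temperature, stopped and read Ex 365/Em 440 for AC50.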

[15] = biological target: Cytochrome P450 1A2 (Homo sapiens) (UniProt P05177); experiment: p450-cyp1a2 (AID 410; calls by dose curve; further: potency means the concentration at half of the fitted maximal effect)
Procedure, shortened: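 Inhibition was calculated relative to 57 uM furafylline (full inhibition). The reaction used human CYP1A2 at 20nM with Luciferin-ME at its Km, 100uM, driven by an NADPH-regenerating system for 60 min at room temperature.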

[16] = NFAT Signaling Pathway (AID 444; active means well fitted curve in either direction with a large enough effect, not every such curve was filed as active;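 further: carbachol stimulus at about its EC50 of 1 µM final; on the % scale 0 is the no-effect control and ±100 the full control effect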); settings: Jurkat NFAT-bla M1, carbachol, beta-lactamase ratio, 5 h; at 7.69 µM (top of the series) unless noted
Procedure, shortened: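 Read-out: CCF4 FRET ratio (460 nm/530 nm) after 1 h RT dye loading, used for %activity and AC50 from titration series. Cells: Jurkat NFAT-β-lactamase/M1 line, treated with compound plus 1 uM carbachol for 5 h, 37 °C.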

[17] = Stat Signaling Pathway (AID 446; active means well fitted curve in either direction with a large enough effect, not every such curve was filed as active;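 further: ME-180 cervical cancer cells given 40 pM IL-6 alongside compound; SIE-controlled beta-lactamase reporter measured as 460/530 nm FRET emission ratio; on the % scale 0 is the no-effect control and ±100 the full control effect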)
Procedure, shortened: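 Reporter line: ME-180 cervical carcinoma, SIE-beta-lactamase. Treatment: compound with 40 pM IL-6, 5 hrs, 37 C, in low-serum OPTI-MEM with 10 mM HEPES pH 7.3. Detection: 460/530 nm fluorescence.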

[18] = biological target: Glucocorticoid receptor (Homo sapiens) (UniProt P04150); experiment: GR-EFC Redistribution (AID 451; calls by dose curve; further: potency means the concentration at half of the fitted maximal effect); settings: CHO-K1 GR-EFC translocation, beta-gal luminescence, 2 h
Procedure, shortened: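 Translocation of GR-ED fusion to nuclear EA restores b-gal, read by luminescence after 1 h room-temperature detection. Engineered CHO-K1 biosensor cells, 1,000/well, exposed 2 h at 37 C to titrations up to 46 uM final.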

[19] = biological target: Ubiquitin carboxyl-terminal hydrolase 1 (Homo sapiens) (UniProt O94782); experiment: Inhibitors of USP1/UAF1: Pilot qHTS (AID 504865);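 further: rhodamine fluorescence freed from ubiquitin-rhodamine substrate followed over time; top concentration of the series differs between compounds; on the % scale 0 is the no-effect control and ±100 the full control effect; nearly all actives have a fitted effect of over 35% in size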
Procedure, shortened: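 Kinetic fluorescence assay: 1nM USP1/UAF1, 15 min compound preincubation, then 150nM Ub-Rho; 480/540 nm.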

[20] = biological target: Glucocorticoid receptor (Homo sapiens) (UniProt P04150); experiment: GR-GFP Redistribution (AID 450;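 active means compounds whose dose series gives a full or clear partial fitted curve of increased nuclear translocation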; further: potency means the concentration at half of the fitted maximal effect); settings: U2OS GR-GFP nuclear translocation, laser cytometry, 2 h

Chain of Nuclear receptor subfamily 1 group I member 3 (Homo sapiens) (Q14994 whole entry, looked up): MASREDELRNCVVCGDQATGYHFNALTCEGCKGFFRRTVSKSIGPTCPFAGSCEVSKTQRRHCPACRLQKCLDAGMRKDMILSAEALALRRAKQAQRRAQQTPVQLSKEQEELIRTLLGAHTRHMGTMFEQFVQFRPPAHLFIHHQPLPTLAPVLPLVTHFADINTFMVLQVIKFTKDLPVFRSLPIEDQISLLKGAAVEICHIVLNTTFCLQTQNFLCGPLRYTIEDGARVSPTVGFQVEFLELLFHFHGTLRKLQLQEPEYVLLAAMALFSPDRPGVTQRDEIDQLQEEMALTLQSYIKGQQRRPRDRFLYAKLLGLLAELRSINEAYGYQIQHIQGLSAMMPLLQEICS
Chain of Ubiquitin carboxyl-terminal hydrolase 1 (Homo sapiens) (O94782 whole entry, looked up): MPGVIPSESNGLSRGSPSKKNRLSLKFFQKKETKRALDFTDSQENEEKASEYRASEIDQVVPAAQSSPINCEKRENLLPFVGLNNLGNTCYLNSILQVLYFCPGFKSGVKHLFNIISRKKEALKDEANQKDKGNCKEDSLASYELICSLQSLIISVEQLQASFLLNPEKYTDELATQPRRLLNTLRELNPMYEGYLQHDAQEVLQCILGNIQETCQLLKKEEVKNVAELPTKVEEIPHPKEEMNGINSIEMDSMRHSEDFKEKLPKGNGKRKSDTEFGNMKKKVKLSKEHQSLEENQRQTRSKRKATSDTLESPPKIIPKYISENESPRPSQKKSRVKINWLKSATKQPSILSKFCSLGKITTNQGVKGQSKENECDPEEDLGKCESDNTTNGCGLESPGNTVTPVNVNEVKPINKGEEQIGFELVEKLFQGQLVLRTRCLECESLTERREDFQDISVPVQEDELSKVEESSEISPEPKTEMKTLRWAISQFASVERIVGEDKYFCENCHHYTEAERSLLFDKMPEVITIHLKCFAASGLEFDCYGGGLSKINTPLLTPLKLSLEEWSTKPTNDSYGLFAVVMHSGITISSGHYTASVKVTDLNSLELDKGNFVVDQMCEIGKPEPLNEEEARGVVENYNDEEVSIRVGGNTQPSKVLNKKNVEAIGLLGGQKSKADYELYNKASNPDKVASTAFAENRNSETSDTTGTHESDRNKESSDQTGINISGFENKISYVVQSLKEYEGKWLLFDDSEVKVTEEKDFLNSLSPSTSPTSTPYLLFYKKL
Chain of Cytochrome P450 1A2 (Homo sapiens) (P05177 whole entry, looked up): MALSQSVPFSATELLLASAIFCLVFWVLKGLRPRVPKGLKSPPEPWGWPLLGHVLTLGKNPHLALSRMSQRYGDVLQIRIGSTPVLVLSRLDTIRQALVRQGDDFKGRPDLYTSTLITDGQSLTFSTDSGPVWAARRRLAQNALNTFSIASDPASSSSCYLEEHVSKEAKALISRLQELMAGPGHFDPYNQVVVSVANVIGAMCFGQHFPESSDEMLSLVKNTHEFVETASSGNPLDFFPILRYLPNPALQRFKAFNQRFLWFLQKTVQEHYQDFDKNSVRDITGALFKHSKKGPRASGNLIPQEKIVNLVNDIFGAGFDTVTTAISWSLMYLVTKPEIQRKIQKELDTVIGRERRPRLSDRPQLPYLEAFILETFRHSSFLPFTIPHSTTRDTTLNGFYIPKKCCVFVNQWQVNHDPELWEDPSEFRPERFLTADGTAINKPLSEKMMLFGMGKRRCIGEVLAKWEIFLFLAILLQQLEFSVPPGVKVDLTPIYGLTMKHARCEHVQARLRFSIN
Chain of Cytochrome P450 2D6 (Homo sapiens) (P10635 whole entry, looked up): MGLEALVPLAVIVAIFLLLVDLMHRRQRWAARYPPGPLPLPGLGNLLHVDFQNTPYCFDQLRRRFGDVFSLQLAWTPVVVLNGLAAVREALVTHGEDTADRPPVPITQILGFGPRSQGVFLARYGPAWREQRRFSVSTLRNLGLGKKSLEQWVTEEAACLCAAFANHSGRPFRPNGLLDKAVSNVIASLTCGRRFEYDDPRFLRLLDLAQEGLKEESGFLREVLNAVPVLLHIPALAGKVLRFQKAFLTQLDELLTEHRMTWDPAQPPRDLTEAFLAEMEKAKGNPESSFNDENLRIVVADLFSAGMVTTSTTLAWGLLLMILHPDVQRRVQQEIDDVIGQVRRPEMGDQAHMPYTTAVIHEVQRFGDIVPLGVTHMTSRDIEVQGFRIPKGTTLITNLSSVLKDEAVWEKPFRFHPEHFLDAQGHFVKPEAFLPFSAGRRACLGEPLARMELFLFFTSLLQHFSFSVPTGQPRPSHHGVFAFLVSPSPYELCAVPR
Chain of Lysosomal acid glucosylceramidase (Homo sapiens) (P04062 whole entry, looked up): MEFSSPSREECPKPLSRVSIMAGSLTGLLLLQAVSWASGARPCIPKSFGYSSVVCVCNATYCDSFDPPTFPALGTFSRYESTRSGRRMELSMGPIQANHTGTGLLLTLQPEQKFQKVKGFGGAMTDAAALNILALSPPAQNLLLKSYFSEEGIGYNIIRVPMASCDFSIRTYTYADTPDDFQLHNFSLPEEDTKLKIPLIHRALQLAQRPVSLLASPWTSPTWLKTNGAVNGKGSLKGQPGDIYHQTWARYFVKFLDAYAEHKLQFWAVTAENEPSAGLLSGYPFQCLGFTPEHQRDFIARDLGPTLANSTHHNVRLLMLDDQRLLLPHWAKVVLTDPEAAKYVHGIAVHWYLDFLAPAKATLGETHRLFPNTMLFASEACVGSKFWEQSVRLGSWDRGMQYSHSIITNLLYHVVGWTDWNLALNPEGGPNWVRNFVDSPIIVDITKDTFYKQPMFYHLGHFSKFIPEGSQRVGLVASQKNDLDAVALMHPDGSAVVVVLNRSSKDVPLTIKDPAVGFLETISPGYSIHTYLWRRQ
Chain of Glucocorticoid receptor (Homo sapiens) (P04150 whole entry, looked up, the tested form may be a part): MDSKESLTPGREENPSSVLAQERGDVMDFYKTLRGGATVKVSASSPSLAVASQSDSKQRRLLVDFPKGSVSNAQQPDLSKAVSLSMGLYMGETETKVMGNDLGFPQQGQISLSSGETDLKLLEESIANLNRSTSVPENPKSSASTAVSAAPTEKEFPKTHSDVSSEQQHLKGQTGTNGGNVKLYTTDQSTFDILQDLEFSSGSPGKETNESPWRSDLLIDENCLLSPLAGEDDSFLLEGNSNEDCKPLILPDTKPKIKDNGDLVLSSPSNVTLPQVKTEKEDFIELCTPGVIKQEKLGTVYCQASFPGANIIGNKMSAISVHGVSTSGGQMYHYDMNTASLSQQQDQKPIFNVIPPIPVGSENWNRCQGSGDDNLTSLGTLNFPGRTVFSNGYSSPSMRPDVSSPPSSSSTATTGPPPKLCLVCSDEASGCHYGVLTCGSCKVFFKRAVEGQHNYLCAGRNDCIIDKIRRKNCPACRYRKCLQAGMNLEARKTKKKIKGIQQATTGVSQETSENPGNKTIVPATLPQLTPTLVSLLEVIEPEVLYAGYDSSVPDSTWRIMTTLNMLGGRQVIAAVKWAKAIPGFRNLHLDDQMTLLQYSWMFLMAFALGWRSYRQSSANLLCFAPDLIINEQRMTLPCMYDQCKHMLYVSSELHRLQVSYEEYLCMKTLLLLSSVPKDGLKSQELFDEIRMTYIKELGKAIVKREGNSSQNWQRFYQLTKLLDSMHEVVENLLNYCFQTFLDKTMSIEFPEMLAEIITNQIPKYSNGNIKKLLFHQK
Chain of Cytochrome P450 3A4 (Homo sapiens) (P08684 whole entry, looked up): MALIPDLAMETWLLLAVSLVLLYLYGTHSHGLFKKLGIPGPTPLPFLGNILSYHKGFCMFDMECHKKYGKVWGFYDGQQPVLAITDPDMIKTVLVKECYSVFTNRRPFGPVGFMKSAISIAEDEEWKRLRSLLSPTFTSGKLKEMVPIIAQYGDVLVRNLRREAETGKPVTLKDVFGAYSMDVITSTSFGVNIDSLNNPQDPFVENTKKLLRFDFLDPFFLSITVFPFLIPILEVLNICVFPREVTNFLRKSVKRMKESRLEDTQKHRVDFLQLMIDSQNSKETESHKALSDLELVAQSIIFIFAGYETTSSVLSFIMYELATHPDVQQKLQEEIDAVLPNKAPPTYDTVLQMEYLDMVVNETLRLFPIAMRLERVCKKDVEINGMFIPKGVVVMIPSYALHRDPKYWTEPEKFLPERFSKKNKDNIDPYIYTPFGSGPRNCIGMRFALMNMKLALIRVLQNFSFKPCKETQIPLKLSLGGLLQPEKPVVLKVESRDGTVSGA
Chain of Nuclear receptor subfamily 1 group I member 2 (Homo sapiens) (O75469 whole entry, looked up): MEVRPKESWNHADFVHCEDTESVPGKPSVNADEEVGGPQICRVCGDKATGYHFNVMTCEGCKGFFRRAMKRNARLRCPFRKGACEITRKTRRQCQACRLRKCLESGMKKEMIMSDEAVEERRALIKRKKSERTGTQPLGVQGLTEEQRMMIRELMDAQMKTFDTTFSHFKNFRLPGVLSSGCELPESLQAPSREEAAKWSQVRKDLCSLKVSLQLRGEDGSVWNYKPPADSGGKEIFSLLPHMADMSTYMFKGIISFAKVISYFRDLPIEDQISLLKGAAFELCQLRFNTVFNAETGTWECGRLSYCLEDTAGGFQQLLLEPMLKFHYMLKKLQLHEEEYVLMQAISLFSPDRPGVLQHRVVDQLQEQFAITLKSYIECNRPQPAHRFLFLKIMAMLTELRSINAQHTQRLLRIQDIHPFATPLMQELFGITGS

OCCc1ccc(O)cc1
inactive: outcome [1] | outcome [2] | Potency [3] | outcome [4] | Potency [5] | Potency [6] | outcome [7] | Potency [8] | max response [9] -3.57% | outcome [10] | Potency [11] | outcome [12]

Cc1ccc(C(C)C)cc1
inactive: outcome [1] | outcome [2] | Potency [3] | outcome [4] | Potency [5] | Potency [6] | outcome [7] | Potency [8] | max response [9] -0.622% | outcome [10] | Potency [11] | outcome [12]

COc1cc(/C=C/c2ccccc2)oc(=O)c1
inactive: Potency [13] | outcome [1] | outcome [2] | outcome [4] | Potency [5] | Potency [6] | outcome [7] | max response [9] 2.93% | outcome [10] | outcome [12]
active: Potency [3] 12.6 µM | Potency [8] 7.08 µM

C=C1CC[C@H](O)C/C1=C\C=C1/CCC[C@]2(C)[C@@H]([C@H](C)CC[C@H](C)C(C)C)CC[C@@H]12
inactive: outcome [1] | outcome [2] | Potency [3] | outcome [4] | Potency [6] | outcome [7] | Potency [8] | max response [9] -0.676% | outcome [10] | outcome [12]
active: Potency [5] 15.8 µM | Potency [11] 28.2 µM

Cc1ccc(O)c(O)c1
active: Potency [11] 50.1 µM
inactive: outcome [2] | outcome [4] | Potency [5] | Potency [6] | outcome [7] | Potency [8] | max response [9] -0.684% | outcome [10] | outcome [12]

COc1ncc2nc(-c3cccs3)c(=O)n(CCC#N)c2n1
active: Potency [15] 6.31 µM
inactive: Potency [14] > 11.4 µM | activity change, negative = inhibition [16] 8.94% | outcome [17] | Potency [18] > 46 µM | Potency [13] | Potency [19]

COc1ccc2[nH]cc(CCNc3nc(-c4c(C)noc4C)nc4ccccc34)c2c1
inactive: Potency [14] > 2.29 µM | Potency [20] > 46 µM | Potency [18] > 46 µM | Potency [13] | Potency [19]

O=c1cnc2cnc(N3CCOCC3)nc2n1Cc1cccs1
active: Potency [15] 2.51 µM
inactive: Potency [14] > 11.4 µM | activity change, negative = inhibition [16] -0.57% | outcome [17] | Potency [20] > 9.22 µM | Potency [18] > 46 µM | Potency [13] | Potency [19]

Cc1nc2cnc(N3CCOCC3)nc2n(CCc2ccccc2)c1=O
inactive: Potency [14] > 11.4 µM | activity change, negative = inhibition [16] 15.3% | outcome [17] | Potency [20] > 9.22 µM | Potency [18] > 46 µM | Potency [13] | Potency [19]

CCCCCCCCCCCC(=O)O
inactive: Potency [13] | outcome [4] | Potency [5] | Potency [6] | outcome [7] | max response [9] 3.72% | outcome [10] | Potency [11] | outcome [12]

c1ccc2c(NCCN3CCOCC3)nc(-c3ccc4c(c3)OCO4)nc2c1
inactive: Potency [14] > 11.4 µM | activity change, negative = inhibition [16] 12.2% | outcome [17] | Potency [20] > 46 µM | Potency [18] > 46 µM | Potency [13] | Potency [19]

CC1(C)CC[C@]2(C(=O)O)CC[C@]3(C)C(=CCC4[C@@]5(C)CC[C@H](O)[C@@](C)(CO)C5CC[C@]43C)[C@H]2C1 (stereo partly specified)
inactive: outcome [1] | outcome [2] | Potency [3] | outcome [4] | Potency [6] | outcome [7] | Potency [8] | max response [9] -0.0807% | outcome [10] | Potency [11] | outcome [12]

CCCCC/C=C/C/C=C/CCCCCCCC(=O)O
active: Potency [5] 22.4 µM
inactive: outcome [4] | outcome [7] | max response [9] 0.865% | outcome [10] | Potency [11] | outcome [12]

CN(C)Cc1ccccc1-c1ccc2ncnc(N(C)C)c2c1
active: Potency [15] 12.6 µM
inactive: activity change, negative = inhibition [16] -2.16% | outcome [17] | Potency [20] > 46 µM | Potency [18] > 46 µM | Potency [13] | Potency [19]
